Assay results taken from the supplement of paper PMC8975748.
Structures can show the parent of a compound that is named as a salt.

Tested on: Saccharomyces cerevisiae BY4741 SeMeCo community
Assay: z-score of subpopulation abundance vs DMSO median, subpopulation auxotrophic for HLU; higher = larger share of this subpopulation than in DMSO controls
Conditions: 10 µM; 24 h; SM minimal medium; subpopulation (auxotrophy): HLU
Protocol: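 Fluorescent four-plasmid SeMeCo (self-establishing metabolically cooperating S. cerevisiae BY4741 community; plasmids pH-mRuby2, pL-mWasabi, pU-eCFP, pM-TagRFP657) was grown 24 h in minimal SM medium with each Selleck FDA-approved drug at 10 µM in 384-well plates. Cells were fixed and imaged by high-content confocal microscopy. For each auxotrophic subpopulation (and the prototroph), a z-score gives the deviation from the DMSO vehicle-control population median.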

Row | Compound | z-score of subpopulation abundance
1 | C[C@H]1[C@H](NC(=O)/C(=N\OC(C)(C)C(=O)O)c2csc(N)n2)C(=O)N1S(=O)(=O)O [Aztreonam] | 0.52
2 | CCOC(=O)C1=C(COCCN)NC(C)=C(C(=O)OC)C1c1ccccc1Cl (stereo not given) [Amlodipine] | -3.87
3 | Clc1ccc(COC(Cn2ccnc2)c2ccc(Cl)cc2Cl)c(Cl)c1 (stereo not given) [Miconazole] | 11.1
4 | CO/N=C(\C(=O)N[C@@H]1C(=O)N2C(C(=O)[O-])=C(C[n+]3cccc4c3CCC4)CS[C@H]12)c1csc(N)n1 [Cefpirome sulfate] | -0.14
5 | Nc1ccc(S(N)(=O)=O)cc1 [Sulfanilamide] | -1.52
6 | CN[C@@H]1[C@H](O[C@H]2[C@H](O[C@H]3[C@H](O)[C@@H](O)[C@H](NC(=N)N)[C@@H](O)[C@@H]3NC(=N)N)O[C@@H](C)[C@]2(O)CO)O[C@@H](CO)[C@H](O)[C@H]1O [Dihydrostreptomycin sulfate] | -1
7 | CSc1nc2cc(Cl)c(Oc3cccc(Cl)c3Cl)cc2[nH]1 [Triclabendazole] | 2.64
8 | CC#C[C@]1(O)CC[C@H]2[C@@H]3CCC4=CC(=O)CCC4=C3[C@@H](c3ccc(N(C)C)cc3)C[C@@]21C [Mifepristone] | 0.41
9 | O=C(O)CCC(=O)Nc1ccc(S(=O)(=O)Nc2nccs2)cc1 [Succinylsulfathiazole] | -0.43
10 | CN(C)CCC=C1c2ccccc2C=Cc2ccccc21 [Cyclobenzaprine HCl] | -0.46
11 | C/C=C\c1ccc(O)c(OC)c1 [Isoeugenol] | 0.2
12 | OC(CCN1CCCCC1)(c1ccccc1)C1CCCCC1 (stereo not given) [Trihexyphenidyl hydrochloride] | -0.09
13 | CCOc1cc(N)c(Cl)cc1C(=O)NCC1CN(Cc2ccc(F)cc2)CCO1 (stereo not given) [Mosapride Citrate] | 0.02
14 | O=C1C(N(CO)C(=O)NCO)N(CO)C(=O)N1CO (stereo not given) [Diazolidinyl urea] | 0.05
15 | COC(=O)C1=C(C)NC(C)=C(C(=O)OCCN(C)Cc2ccccc2)C1c1cccc([N+](=O)[O-])c1 (stereo not given) [Nicardipine HCl] | 0.11
16 | COc1ccccc1N1CCN(CCCNc2cc(=O)n(C)c(=O)n2C)CC1 [Urapidil HCl] | -0.11
17 | CCC(=O)NS(=O)(=O)c1ccc(-c2c(-c3ccccc3)noc2C)cc1 [Parecoxib] | 0.16
18 | CC(=O)N[C@H]1[C@H]([C@H](O)[C@H](O)CO)OC(C(=O)O)=C[C@@H]1NC(=N)N [Zanamivir] | 0.56
19 | Cn1c(=O)c2c(ncn2CC2OCCO2)n(C)c1=O [Doxofylline] | -0.64
20 | CCCCC(=O)O[C@H]1CC[C@H]2[C@@H]3CCc4cc(O)ccc4[C@H]3CC[C@]12C [Estradiol valerate] | 0.43

Row | Compound | z-score of subpopulation abundance
21 | CCCNC(C)C(=O)Nc1ccccc1C (stereo not given) [Prilocaine hydrochloride] | -0.01
22 | CCN1CCN(C(=O)N[C@@H](C(=O)N[C@@H]2C(=O)N3[C@@H]2SC(C)(C)[C@@H]3C(=O)O)c2ccccc2)C(=O)C1=O [Piperacillin Sodium] | 0.68
23 | CCn1cc(C(=O)O)c(=O)c2ccc(C)nc21 [Nalidixic acid] | -0.15
24 | CN1C2CCC1CC(OC(=O)C(O)c1ccccc1)C2 (stereo not given) [Homatropine Bromide] | -0.08
25 | CCCc1nc(C)c2c(=O)nc(-c3cc(S(=O)(=O)N4CCN(CC)CC4)ccc3OCC)[nH]n12 [Vardenafil HCl Trihydrate] | 0.57
26 | CN1CCc2cc3c(cc2C(=O)Cc2ccc4c(c2C1)OCO4)OCO3 [Protopine] | 0.88
27 | Nc1nc2[nH]cc(CCc3ccc(C(=O)N[C@@H](CCC(=O)O)C(=O)O)cc3)c2c(=O)[nH]1 [Pemetrexed Disodium Hydrate] | 11.4
28 | CNS(=O)(=O)CCc1ccc2[nH]cc(C3CCN(C)CC3)c2c1 [Naratriptan HCl] | -0.03
29 | CCCOc1ccc2[nH]c(NC(=O)OC)nc2c1 [Oxibendazole] | 0.8
30 | COC(=O)C1=C(C)NC(C)=C(C(=O)OC(C)C)C1c1cccc2nonc12 (stereo not given) [Isradipine] | 0.04
31 | Clc1ccc(CCC(Cn2ccnc2)Sc2c(Cl)cccc2Cl)cc1 (stereo not given) [Butoconazole] | 9.84
32 | C#C[C@]1(O)CC[C@H]2[C@@H]3CCc4cc(OC)ccc4[C@H]3CC[C@@]21C [Mestranol] | -0.61
33 | COC(=O)Nc1nc2cc(C(=O)c3ccc(F)cc3)ccc2[nH]1 [Flubendazole] | 0.3
34 | CCOC(=O)C1=C(C)NC(C)=C(C(=O)OC)C1c1cccc([N+](=O)[O-])c1 (stereo not given) [Nitrendipine] | -0.48
35 | CN(CCOc1ccc(NS(C)(=O)=O)cc1)CCc1ccc(NS(C)(=O)=O)cc1 [Dofetilide] | -0.23
36 | CONC(=O)Nc1ccc(-c2sc3c(c2CN(C)C)c(=O)n(-c2ccc(OC)nn2)c(=O)n3Cc2c(F)cccc2F)cc1 [Relugolix] | 0.32
37 | CC1(C)S[C@@H]2[C@H](NC(=O)Cc3ccccc3)C(=O)N2[C@H]1C(=O)O [Penicillin G Sodium] | -0.18
38 | C[C@]12CC[C@@H]3c4ccc(O)cc4C[C@@H](CCCCCCCCC[S+]([O-])CCCC(F)(F)C(F)(F)F)[C@H]3[C@@H]1CC[C@@H]2O (stereo not given in full) [Fulvestrant] | 1.48
39 | CC(C)c1c(C(=O)Nc2ccccc2)c(-c2ccccc2)c(-c2ccc(F)cc2)n1CC[C@@H](O)C[C@@H](O)CC(=O)O [Atorvastatin] | 1.73
40 | CCCCCC(=O)O[C@]1(C(C)=O)CC[C@H]2[C@@H]3CCC4=CC(=O)CC[C@]4(C)[C@H]3CC[C@@]21C [Hydroxyprogesterone caproate] | 0.62
